Results reported in PubChem BioAssay (NCI).
The panel holds about 79,000 compounds, 15% with a hit somewhere; the sample as a whole holds those more often. Activity calls are given as the source filed them. Rule as the data show it: active = growth inhibition above about 70%; inactive = the rest.

Key:
[1] = NCI Yeast Anticancer Drug Screen. Data for the rad52 strain (AID 147);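 also: 0% = growth of vehicle-treated control cultures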; conditions: S. cerevisiae rad52 mutant growth inhibition, hits give high values
Method in brief: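 Yeast strain carrying a DNA damage repair alteration was exposed to test compounds. Growth inhibition was measured relative to vehicle-treated controls.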

[2] = NCI Yeast Anticancer Drug Screen. Data for the wt1 strain (AID 149);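 also: 0% = growth of vehicle-treated wt1 cultures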; conditions: S. cerevisiae wt1 strain (SPY 50644) growth inhibition, hits give high values
Method in brief: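 Compounds are added to wt1 yeast cultures. Growth is then measured. Inhibition is expressed relative to vehicle-treated controls.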

[3] = NCI Yeast Anticancer Drug Screen. Data for the mgt1 strain (AID 153); conditions: S. cerevisiae mgt1 mutant growth inhibition, hits give high values
Method in brief: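 Yeast mgt1 strain (DNA repair/cell-cycle alteration panel) exposed to compounds; growth inhibition measured relative to vehicle-treated controls.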

[4] = NCI Yeast Anticancer Drug Screen. Data for the rad50 strain (AID 155);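 also: 0% = growth of vehicle-only cultures of the same strain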; conditions: S. cerevisiae rad50 strain growth inhibition, hits give high values
Method in brief: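 Inhibition values express reduced yeast growth in compound-treated cultures relative to vehicle-treated controls.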

[5] = NCI Yeast Anticancer Drug Screen. Data for the mec2-1 strain (AID 157); conditions: S. cerevisiae mec2-1 strain, hits give high values
Method in brief: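 mec2-1 yeast strain, carrying an alteration in DNA damage repair or cell cycle control, was exposed to compounds; growth inhibition was measured relative to vehicle-treated controls.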

[6] = NCI Yeast Anticancer Drug Screen. Data for the rad14 strain (AID 159);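 also: 0% = growth of vehicle-treated control cultures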; conditions: S. cerevisiae rad14 strain growth inhibition, hits give high values
Method in brief: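 A mutant yeast strain defective in DNA damage repair is treated with compound; inhibition of its growth is scored against untreated, vehicle-exposed cultures.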

[7] = NCI Yeast Anticancer Drug Screen. Data for the sgs1 mgt1 strain (AID 161);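 also: 0% = growth of cultures given vehicle only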; conditions: S. cerevisiae sgs1 mgt1 strain, hits give high values
Method in brief: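 Growth of a repair-deficient yeast mutant was monitored after compound treatment and expressed as inhibition relative to vehicle-treated cultures.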

[8] = NCI Yeast Anticancer Drug Screen. Data for the CLN2oe strain (AID 163);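 also: 0% = growth of vehicle-only control cultures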; conditions: S. cerevisiae CLN2oe strain, hits give high values
Method in brief: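 Yeast cells carrying a defined cell-cycle control alteration were exposed to test compounds. Growth inhibition was scored against vehicle-treated control cultures.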

[9] = NCI Yeast Anticancer Drug Screen. Data for the cln2 rad14 strain (AID 165);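 also: 0% = growth equal to vehicle treated cultures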; conditions: S. cerevisiae cln2 rad14 strain, hits give high values
Method in brief: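 Yeast carrying cln2 and rad14 alterations (cell cycle control and DNA damage repair) were exposed to compounds. Growth inhibition was measured against vehicle-treated controls.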

[10] = NCI Yeast Anticancer Drug Screen. Data for the bub3 strain (AID 167); conditions: S. cerevisiae bub3 mutant strain, hits give high values
Method in brief: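 Steps: expose the mutant yeast strain to compound; grow alongside vehicle-treated cultures; measure growth; express inhibition against the vehicle cultures.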

[11] = NCI Yeast Anticancer Drug Screen. Data for the wt2 strain (AID 169);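 also: 0% = growth of vehicle-treated yeast cultures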; conditions: S. cerevisiae wt2 strain growth inhibition, hits give high values
Method in brief: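 Yeast cells were exposed to test compounds, and growth inhibition was measured relative to vehicle-treated controls.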

[12] = NCI Yeast Anticancer Drug Screen. Data for the mlh1 strain (AID 171);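 also: 0% = growth of vehicle-treated control cultures of the same strain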; conditions: S. cerevisiae mlh1 strain growth inhibition, hits give high values
Method in brief: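 Yeast carrying a defined genetic alteration in DNA damage repair or cell cycle control were exposed to test compounds. Growth inhibition was measured relative to vehicle-treated controls.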

[13] = NCI Yeast Anticancer Drug Screen. Data for the sgs1 strain (AID 173);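 also: 0% = growth of vehicle-only control cultures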; conditions: S. cerevisiae sgs1 mutant, hits give high values
Method in brief: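 Yeast mutant strains carrying defined defects in DNA damage repair or cell cycle control were exposed to test compounds. Growth inhibition was scored against vehicle-treated controls.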

[14] = NCI Yeast Anticancer Drug Screen. Data for the mlh1 rad18 strain (AID 175); conditions: S. cerevisiae mlh1 rad18 strain growth inhibition, hits give high values
Method in brief: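 Growth inhibition of the yeast strain was measured after compound exposure and expressed relative to vehicle-treated controls. The strain carries defined defects in DNA damage repair.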

[15] = NCI Yeast Anticancer Drug Screen. Data for the rad18 strain (AID 177); conditions: S. cerevisiae rad18 mutant growth inhibition, hits give high values
Method in brief: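 Yeast carrying a defined DNA damage repair alteration were exposed to compounds. Growth inhibition was expressed relative to vehicle-treated controls.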

[16] = at 5.0 µM (retest, dose inferred, filed as 0.5)
[17] = at 50.0 µM (retest, dose inferred, filed as 5.0)

Measured: growth inhibition

CC(C)(C)CC(C)(C)c1cc(O)c(O)c(CN2CCCCC2)c1
inactive: [1]; at 1.2 µM -2% | [1]; at 3.7 µM -3% | [1]; at 11.0 µM 1% | [1]; at 33.0 µM 12% | [1]; at 100.0 µM 32% | [2]; at 1.2 µM 0% | [2]; at 3.7 µM 1% | [2]; at 11.0 µM 4% | [2]; at 33.0 µM 10% | [2]; at 100.0 µM 7% | [3]; at 1.2 µM -1% | [3]; at 3.7 µM -1% | [3]; at 11.0 µM 0% | [3]; at 33.0 µM 3% | [3]; at 100.0 µM 67% | [4]; at 1.2 µM -1% | [4]; at 3.7 µM 0% | [4]; [16] 5% | [4]; at 11.0 µM 9% | [4]; at 33.0 µM 9% | [4]; [17] 54% | [4]; at 100.0 µM 25% | [5]; at 1.2 µM 0% | [5]; at 3.7 µM 1% | [5]; [16] 16% | [5]; at 11.0 µM 2% | [5]; at 33.0 µM 7% | [5]; [17] 11% | [5]; at 50.0 µM 57.9% | [5]; at 100.0 µM 24% | [6]; at 1.2 µM -1% | [6]; at 3.7 µM 2% | [6]; at 11.0 µM 10% | [6]; at 33.0 µM 30% | [6]; at 100.0 µM 68% | [7]; [16] -5% | [7]; [17] 35% | [7]; at 50.0 µM 57.4% | [8]; at 1.2 µM -3% | [8]; at 3.7 µM 1% | [8]; at 11.0 µM 0% | [8]; at 33.0 µM 9% | [8]; at 100.0 µM 49% | [9]; [16] -22% | [9]; [17] 13% | [10]; at 1.2 µM -3% | [10]; at 3.7 µM 2% | [10]; [16] -13% | [10]; at 11.0 µM -30% | [10]; at 33.0 µM 17% | [10]; [17] 59% | [10]; at 100.0 µM 27% | [11]; at 1.2 µM -2% | [11]; at 3.7 µM -1% | [11]; at 11.0 µM 1% | [11]; at 33.0 µM 11% | [11]; at 100.0 µM 39% | [12]; at 1.2 µM 3% | [12]; at 3.7 µM 3% | [12]; at 11.0 µM 4% | [12]; at 33.0 µM -24% | [12]; at 100.0 µM 55% | [13]; at 1.2 µM 1% | [13]; at 3.7 µM 1% | [13]; at 11.0 µM 7% | [13]; at 33.0 µM 24% | [13]; at 100.0 µM 63% | [14]; [16] 3% | [14]; [17] 45% | [14]; at 50.0 µM 65% | [15]; at 1.2 µM 5% | [15]; at 3.7 µM 3% | [15]; at 11.0 µM -38% | [15]; at 33.0 µM 28% | [15]; at 100.0 µM 62%
active: [4]; at 50.0 µM 71.8% | [9]; at 50.0 µM 73.7% | [10]; at 50.0 µM 78.6%

Cc1cc(C)c(NC(=S)NC(=O)c2ccccc2)cc1C
inactive: [1]; at 1.2 µM -33% | [1]; at 3.7 µM -58% | [1]; at 11.0 µM -54% | [1]; at 33.0 µM -41% | [1]; at 100.0 µM -44% | [2]; at 1.2 µM -46% | [2]; at 3.7 µM -29% | [2]; at 11.0 µM -39% | [2]; at 33.0 µM -17% | [2]; at 100.0 µM -14% | [3]; at 1.2 µM -57% | [3]; at 3.7 µM -54% | [3]; at 11.0 µM -25% | [3]; at 33.0 µM 26% | [3]; at 100.0 µM 37% | [4]; at 1.2 µM -50% | [4]; at 3.7 µM -52% | [4]; [16] -13% | [4]; at 11.0 µM -52% | [4]; at 33.0 µM -39% | [4]; [17] -4% | [4]; at 50.0 µM 18.4% | [4]; at 100.0 µM -21% | [5]; at 1.2 µM -41% | [5]; at 3.7 µM -61% | [5]; [16] -16% | [5]; at 11.0 µM -49% | [5]; at 33.0 µM -46% | [5]; [17] 4% | [5]; at 50.0 µM -0.25% | [5]; at 100.0 µM -11% | [7]; [16] -7% | [7]; [17] 41% | [7]; at 50.0 µM 25.3% | [8]; at 1.2 µM -63% | [8]; at 3.7 µM -78% | [8]; at 11.0 µM -58% | [8]; at 33.0 µM -64% | [8]; at 100.0 µM -57% | [9]; [16] -4% | [9]; [17] 15% | [9]; at 50.0 µM 2.25% | [10]; at 1.2 µM -21% | [10]; at 3.7 µM -17% | [10]; [16] 8% | [10]; at 11.0 µM 38% | [10]; at 33.0 µM 65% | [10]; at 50.0 µM 49.6% | [10]; at 100.0 µM 62% | [11]; at 1.2 µM -43% | [11]; at 3.7 µM -49% | [11]; at 11.0 µM -43% | [11]; at 33.0 µM -4% | [11]; at 100.0 µM 22% | [12]; at 1.2 µM -34% | [12]; at 3.7 µM -20% | [12]; at 11.0 µM -7% | [12]; at 33.0 µM 34% | [12]; at 100.0 µM 32% | [13]; at 1.2 µM -62% | [13]; at 3.7 µM -54% | [13]; at 11.0 µM -45% | [13]; at 33.0 µM -3% | [13]; at 100.0 µM -1% | [14]; [16] -37% | [14]; [17] -12% | [14]; at 50.0 µM 8.65% | [15]; at 1.2 µM -75% | [15]; at 3.7 µM -62% | [15]; at 11.0 µM -73% | [15]; at 33.0 µM -41% | [15]; at 100.0 µM -46%
active: [10]; [17] 79%
